Data on 175 sequences can be found in article PMC6212790, “How bacterial xenogeneic silencer rok distinguishes foreign from self DNA in its resident genome”.

Whole data set: some 33,000 sequences, median “e-score” near -0.037, cut for the highest 2% near 0.34. This excerpt belongs to a sample that is enriched for the highest values.

For the assay, the target named is T1, GST-Rok (full length) (Bacillus subtilis subsp. subtilis str. …, UniProt O34857 1-191).
T1 sequence: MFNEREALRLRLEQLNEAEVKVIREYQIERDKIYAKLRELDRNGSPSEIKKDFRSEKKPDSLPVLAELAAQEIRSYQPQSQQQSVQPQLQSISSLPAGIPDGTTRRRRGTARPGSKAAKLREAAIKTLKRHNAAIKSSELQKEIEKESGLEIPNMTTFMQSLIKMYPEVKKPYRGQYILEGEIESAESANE
The assay is described as follows: protein binding microarray; Rok is a gene silencer of Bacillus subtilis; high values mean tight binding. As to conditions: protein: recombinant; tags: GST (pTH5325, pDEST15-Magic modified); dsDNA, one strand shown. In short, it runs like this: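 Each has a 25-mer constant primer and a 35-mer variable part from a de Bruijn sequence of order 10, covering every non-palindromic 8-mer at least 32 times (palindromic 16). Preference for each 8-mer is given as a rank-based, unitless enrichment score (E-score). Its range runs from 0.5 (most favored) to −0.5 (most disfavored).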
In the case of CCGCACCA, the binding signal is -0.082 E-score.
For AAACTAGC, the binding signal was 0.362 E-score.
As to ACGAAACC, the binding signal is -0.0947 E-score.
The result for GCTGCTGA reads -0.177 E-score; that for CCGCGGCG, -0.19 E-score.
The result for CATACTCC reads -0.0183 E-score; that for AGCGCTAT, -0.0624 E-score; that for AGCTCCAG, -0.0852 E-score.
For AAGTAGAT the value was 0.374 E-score; for ATAAGAGA, -0.0183 E-score.
As to AAAATGTA, the binding signal is 0.287 E-score.
For CGCCATTC the value was -0.0796 E-score.
Regarding CTAGGTGA, the binding signal worked out at -0.041 E-score.
The result for CTATTTAA reads 0.0252 E-score; that for TTATACAA, 0.294 E-score; that for ATGTAGTA, 0.403 E-score.
For AAATTACT the value was 0.386 E-score; for CCCTACTA, -0.0153 E-score; for ATGCATTG, 0.0725 E-score.
AACTACTT: the binding signal amounted to 0.418 E-score.
As for ATCAATTG, the binding signal amounted to 0.221 E-score.
The result for ATATGTAG reads 0.391 E-score; that for CAAACTTA, 0.162 E-score; that for AGTTAAAA, 0.197 E-score.
In the case of AGTTATGG, the binding signal is 0.209 E-score.
GTAATTTA: the binding signal is 0.355 E-score.
The result for AAAATAGC reads 0.179 E-score.
For CTTCTATC the value was 0.265 E-score.
The result for CCTATCCA reads -0.0329 E-score.
As to CTCACTCA, the binding signal was 0.0449 E-score.
For AAAACTAA the value was 0.254 E-score; for CCAATTGC, 0.145 E-score; for AACTATTC, 0.315 E-score.
For ACAGGTCT the value was -0.119 E-score.
The result for AATCATTA reads 0.158 E-score; that for ACCATCTA, 0.351 E-score.
For AGAAGCTA, the binding signal is 0.0762 E-score.
For AATTTACA the value was 0.305 E-score; for GAACCGAC, -0.0645 E-score; for AATATTAA, 0.334 E-score.
For TAATTCTA the value was 0.345 E-score; for AACATGTA, 0.285 E-score; for AGTACTTA, 0.349 E-score.
The result for AACCCAAC reads 0.212 E-score; that for GCCGATGA, -0.108 E-score; that for ATATCTGC, 0.221 E-score.
For the sequence CATTCTAG, the binding signal stood at 0.259 E-score.
The result for AACTAAAA reads 0.345 E-score; that for TAGCGGAA, 0.245 E-score; that for AATAGAAA, 0.371 E-score.
Turning to AGTATCTC, the binding signal was found to be 0.238 E-score.
Regarding TAATTCCA, the binding signal is 0.213 E-score.
The result for CTTACTAC reads 0.169 E-score; that for AGCTTACG, -0.0197 E-score; that for AGTAGCGA, 0.181 E-score.
The result for GGGTAAAA reads 0.184 E-score; that for ATATTCAT, 0.319 E-score.
For CGTTTGTA the value was 0.138 E-score; for GCATGTAC, 0.0911 E-score; for ATTTACTC, 0.0747 E-score.
ACAGGAGT: the binding signal is 0.0409 E-score.
As to GCGAAGTA, the binding signal came out at 0.155 E-score.
The result for ACTATACG reads 0.0122 E-score; that for TACTAGGA, 0.183 E-score.
Regarding AATCTAGA, the binding signal came out at 0.349 E-score.
Regarding ATACCTAG, the binding signal came out at 0.31 E-score.
The result for TACATATA reads 0.347 E-score; that for CAGTCCAA, -0.0763 E-score.
The result for GACGTATA reads 0.212 E-score.
As for AAAATATG, the binding signal turned out to be 0.278 E-score.
Consider ATTTTCTG, for which the binding signal amounted to -0.139 E-score.
The result for AAACTATT reads 0.458 E-score.
With GTGGTAAA, the binding signal is 0.192 E-score.
The result for AATATAAT reads 0.228 E-score; that for AATCTACA, 0.326 E-score.
For GAGTAATA the value was 0.318 E-score; for AAGGAGTC, -0.107 E-score.
Turning to CCCATGTA, the binding signal was 0.12 E-score.
GATATTAC: the binding signal is 0.364 E-score.
Regarding AAGTAGTA, the binding signal came to 0.332 E-score.
For AATATGTC the value was 0.106 E-score; for CGGTAGTA, 0.342 E-score.
The result for CAGGGTTC reads -0.172 E-score; that for GCAAATCA, 0.0652 E-score; that for ATTAACTA, 0.398 E-score.
Turning to AAAATAAA, the binding signal is 0.199 E-score.
For ACCATGTG the value was -0.159 E-score.
The result for AATGGGAG reads -0.0919 E-score; that for AGTAAAAG, 0.19 E-score.
For ACCAAGGT the value was -0.0988 E-score; for CGTAGCGA, 0.0631 E-score; for AGTAGTGC, 0.0725 E-score.
Take CATAGGCA: the binding signal stood at 0.0952 E-score.
The result for ATTAACTC reads 0.092 E-score; that for GGGTAGTA, 0.238 E-score.
TATATAAA: the binding signal came to 0.399 E-score.
For GTTATGTA the value was 0.269 E-score; for ATTATTAC, 0.382 E-score; for GTACATTA, 0.262 E-score.
ACTATAAC: the binding signal was 0.214 E-score.
Regarding GTCTAGCA, the binding signal worked out at -0.0242 E-score.
The result for ATATTTTA reads 0.412 E-score; that for ACATAGTC, 0.114 E-score.
The result for AACTATTG reads 0.378 E-score; that for ATAGTAGA, 0.346 E-score.
For ATGTAAAA the value was 0.295 E-score.
Consider ATTTACTA, for which the binding signal is 0.459 E-score.
As to CGAGTTTC, the binding signal stood at 0.0534 E-score.
The result for CTGTATAA reads 0.265 E-score; that for AGTATTTA, 0.344 E-score; that for GAGATATC, 0.181 E-score.
For CAAATTAG the value was 0.21 E-score; for AGTACGAT, 0.134 E-score; for AGAGTGGA, -0.109 E-score.
The result for AACTGTTC reads 0.004 E-score; that for AAGATGGT, 0.0131 E-score.
Regarding CTACCTAA, the binding signal is 0.22 E-score.
The result for GGCTTTAC reads 0.00573 E-score; that for CAGGAGAA, -0.111 E-score.
For AAGATATA the value was 0.313 E-score; for AACGGTTC, 0.108 E-score; for TCTAACAA, 0.0589 E-score.
For TCTTTCCA the value was -0.0837 E-score; for ACAAATTA, 0.338 E-score; for AACGACAG, 0.0268 E-score.
As for ACTAAAAT, the binding signal was 0.406 E-score.
For GAATTACC the value was 0.216 E-score; for TCTAGTAA, 0.351 E-score; for ATGTAGTG, 0.211 E-score.
CTAATGTA: the binding signal was 0.184 E-score.
For the sequence ACTGTAGA, the binding signal worked out at 0.373 E-score.
Take CGCCCAAC: the binding signal amounted to -0.14 E-score.
For CTAGGAAC the value was -0.0546 E-score; for GGAATCAA, 0.103 E-score.
For the sequence AATTAATA, the binding signal came out at 0.256 E-score.
The result for ATACATAC reads 0.372 E-score; that for ATATAGGG, -0.0461 E-score; that for CTAGAAAC, 0.3 E-score.
For TTAGATAA the value was 0.251 E-score; for ATATAGTG, 0.274 E-score.
For CTTCACAA the value was 0.035 E-score.
Take CTACGGTA: the binding signal is 0.175 E-score.
For AAACATAT the value was 0.316 E-score; for CAGAGCTC, -0.162 E-score; for AAATCTAG, 0.35 E-score.
As for ATGGTGAG, the binding signal stood at -0.0135 E-score.
CTGCTATA: the binding signal came out at 0.0937 E-score.
The result for TGCTGCAA reads -0.149 E-score.
For CTATACAA the value was 0.296 E-score.
For AAATTACA the value was 0.301 E-score.
For the sequence GGTCGGGA, the binding signal worked out at -0.156 E-score.
As to AATAGATA, the binding signal was 0.262 E-score.
The result for CGTAGTTA reads 0.127 E-score.
The result for GAAATGCA reads -0.095 E-score.
The result for ACAGTTAC reads 0.278 E-score; that for TACAAGTA, 0.288 E-score; that for CTCACTGC, 0.0486 E-score.
Take GCTACGTA: the binding signal is 0.298 E-score.
For GGTAGGAC the value was 0.0568 E-score; for AAGAATAA, 0.183 E-score.
For ACATAAAC the value was 0.257 E-score; for TAACTACA, 0.441 E-score.
For ATTTCTAG the value was 0.333 E-score; for ACCTAAAA, 0.306 E-score; for GTATTTTA, 0.411 E-score.
For AATACTAC, the binding signal stood at 0.419 E-score.
For CTATGATA the value was 0.172 E-score.
The result for AAATACAC reads 0.216 E-score; that for CAGTAGGC, -0.157 E-score.
For AGCAAACC the value was 0.0585 E-score.
For GTGACGTA, the binding signal stood at 0.0931 E-score.
For GGAATCTA the value was 0.363 E-score; for CATTTGCG, -0.059 E-score; for TACATCTA, 0.382 E-score.
The result for AATAAATC reads 0.233 E-score.
